Here are results for 13 compounds from PubChem BioAssay (NCATS).

Results filed as inconclusive are left out. Calls of active or inactive are those of the source. Calls come from the whole dose curve; as a rule, active = well fitted curve in the direction sought with a large enough effect; inconclusive = small, poorly fitted or top-dose-only effect, or another doubt; inactive = no such curve, though single readings can be large; an effect the other way counts as inactive or inconclusive.

The nature of assay [1]: Quantitative High-Throughput drug screen in 47 multiple myeloma cell lines against the NCATS MIPE library collection: Karpas620_DSMZ cell viability assay (AID 1918959). Note: nearly all actives have a fitted effect of over 30% in size. The method in brief: (§1)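 We plated 500 myeloma cells per well, pinned in MIPE 4.0 compounds, and incubated for 48 hours at 37C. ATP was then quantified with CellTiter-Glo, with DMSO and media-only wells defining 100% and 0%.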

A short description of assay [2]: Quantitative High-Throughput drug screen in 47 multiple myeloma cell lines against the NCATS MIPE library collection: KMM1_JCRB cell viability assay (AID 1918960). Note: nearly all actives have a fitted effect of over 30% in size. The method in brief: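 Cell viability inhibition in this qHTS is measured via ATP content (CellTiter-Glo) after 48 h drug exposure at 37 °C. Wells hold 500 cells; DMSO-treated wells define 100% and medium-only wells 0%.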

A short description of assay [3]: Quantitative High-Throughput drug screen in 47 multiple myeloma cell lines against the NCATS MIPE library collection: KHM11_PLB cell viability assay (AID 1918962). Note: nearly all actives have a fitted effect of over 35% in size. The method in brief: as §1
Assay [4] in a line: Quantitative High-Throughput drug screen in 47 multiple myeloma cell lines against the NCATS MIPE library collection: JIM3_ECACC cell viability assay (AID 1918963; note: nearly all actives have a fitted effect of over 35% in size). The procedure, abridged:
as §1

The nature of assay [5]: Quantitative High-Throughput drug screen in 47 multiple myeloma cell lines against the NCATS MIPE library collection: JIM1_ECACC cell viability assay (AID 1918964). The method in brief:
(§2)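 Inhibition of cell viability is measured here. Each line was plated at 500 cells per well, treated with MIPE 4.0 drugs, kept 48 hours at 37C, then assayed for ATP content by CellTiter-Glo luminescence.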

A short description of assay [6]: Quantitative High-Throughput drug screen in 47 multiple myeloma cell lines against the NCATS MIPE library collection: INA6_PLB cell viability assay (AID 1918965; note: nearly all actives have a fitted effect of over 55% in size). The method in brief:
(§3)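 Viability readout: CellTiter-Glo luminescence following 5 min room-temperature incubation with reagent. Prior exposure: 48 h, 37C, humidified 5% CO2, 500 cells per well.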

A short description of assay [7]: Quantitative High-Throughput drug screen in 47 multiple myeloma cell lines against the NCATS MIPE library collection: H1112_PLB cell viability assay (AID 1918967; note: nearly all actives have a fitted effect of over 30% in size). The procedure, abridged:
as §2

The nature of assay [8]: Quantitative High-Throughput drug screen in 47 multiple myeloma cell lines against the NCATS MIPE library collection: Karpas25_ECACC cell viability assay (AID 1918968; note: nearly all actives have a fitted effect of over 35% in size). The method in brief: as §2
The nature of assay [9]: Quantitative High-Throughput drug screen in 47 multiple myeloma cell lines against the NCATS MIPE library collection: KMS27_JCRB cell viability assay (AID 1918970). Note: nearly all actives have a fitted effect of over 30% in size. To be noted: KMS27 myeloma cells, CellTiter-Glo ATP viability, 48 h; viability (% of DMSO): at 45.8 µM (top of the series). The procedure, abridged: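 KMS27_JCRB myeloma cells, 500 per well, exposed 48 h at 37 C, 5% CO2 to MIPE 4.0 compounds. Viability from ATP by CellTiter-Glo luminescence, normalized to DMSO (100%) and medium-only (0%) wells.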
Background: Cellular ATP, detected with luciferase, serves as a proxy for viable cell number.

Assay [10] in a line: Quantitative High-Throughput drug screen in 47 multiple myeloma cell lines against the NCATS MIPE library collection: MOLP8_DSMZ cell viability assay (AID 1918977). Note: nearly all actives have a fitted effect of over 45% in size. The procedure, abridged:
(§4)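 Cells were exposed to library compounds for 48 hours, after which ATP was measured by CellTiter-Glo. Signal was taken as median relative luminescence units.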

Assay [11] is described as follows: Quantitative High-Throughput drug screen in 47 multiple myeloma cell lines against the NCATS MIPE library collection: NCIH929_DSMZ cell viability assay (AID 1918978). Note: nearly all actives have a fitted effect of over 35% in size. The method in brief:
as §4

Assay [12] can be described thus: Quantitative High-Throughput drug screen in 47 multiple myeloma cell lines against the NCATS MIPE library collection: OCIMY1_PLB cell viability assay (AID 1918979). Note: nearly all actives have a fitted effect of over 35% in size. The procedure, abridged: as §4
Assay [13] in a line: Quantitative High-Throughput drug screen in 47 multiple myeloma cell lines against the NCATS MIPE library collection: JJN3_DSMZ cell viability assay (AID 1918966; note: nearly all actives have a fitted effect of over 50% in size). The procedure, abridged:
as §2

The nature of assay [14]: Quantitative High-Throughput drug screen in 47 multiple myeloma cell lines against the NCATS MIPE library collection: KMS20_JCRB cell viability assay (AID 1918973). Note: nearly all actives have a fitted effect of over 45% in size. The procedure, abridged: as §2
A short description of assay [15]: Quantitative High-Throughput drug screen in 47 multiple myeloma cell lines against the NCATS MIPE library collection: KMS26_JCRB cell viability assay (AID 1918975). Note: nearly all actives have a fitted effect of over 45% in size. The procedure, abridged: (§5)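 Relative luminescence from CellTiter-Glo served as the viability signal, referenced to DMSO-treated (100%) and cell-free medium (0%) controls. Treatment lasted 48 hours at 37C with 500 cells per well.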

The nature of assay [16]: Quantitative High-Throughput drug screen in 47 multiple myeloma cell lines against the NCATS MIPE library collection: MMM1_PLB cell viability assay (AID 1918976). Note: nearly all actives have a fitted effect of over 35% in size. The procedure, abridged:
as §4

Assay [17] in a line: Quantitative High-Throughput drug screen in 47 multiple myeloma cell lines against the NCATS MIPE library collection: KMS12PE_JCRB cell viability assay (AID 1918972). Note: nearly all actives have a fitted effect of over 30% in size. The procedure, abridged: as §3
The nature of assay [18]: Quantitative High-Throughput drug screen in 47 multiple myeloma cell lines against the NCATS MIPE library collection: KMS12BM_JCRB cell viability assay (AID 1918971). Note: nearly all actives have a fitted effect of over 35% in size. The procedure, abridged:
as §5
Potency is the fitted concentration of half-maximal effect.

Regarding `COC(=O)[C@@H]1CC2=CC(=O)CC[C@]2(C)[C@@]23O[C@@H]2C[C@@]2(C)[C@H](CC[C@@]24CCC(=O)O4)[C@@H]13`, the Potency result in [1], in assay [2], in [3], in assay [4], in assay [5] and in [6] was “inactive” in each case. For the same compound, the Potency result in [7], in [8], in [9], in assay [10], in [11] and in assay [12] was “inactive” in each case.
For the compound `O=C(Nc1cccc(Nc2ncc(Br)c(NCCc3cnc[nH]3)n2)c1)N1CCCC1`, the Potency entry in assay [1], in [2] and in assay [9] was “inactive” in each case. Also, the Potency was 1.18 µM (active) in assay [3]; 6.62 µM (active) in assay [4]; 0.743 µM (active) in [6]; 11.8 µM (active) in [13]; 9.35 µM (active) in [7]; 5.9 µM (active) in assay [14]. The Potency in assay [15] is 10.5 µM (active); in assay [16] it was 18.7 µM (active); in assay [10], 6.62 µM (active); in [11], 7.43 µM (active).
For the compound `CC[C@H]1OC(=O)[C@H](C)[C@@H](O[C@H]2C[C@@](C)(OC)[C@@H](O)[C@H](C)O2)[C@H](C)[C@@H](O[C@@H]2O[C@@H](C)C[C@H](N(C)C)[C@@H]2O)[C@](C)(O)C[C@@H](C)C(=O)[C@H](C)[C@@H](O)[C@]1(C)O`, the Potency result in assay [1], in [2], in [3], in [4], in assay [5] and in assay [7] was “inactive” throughout. Also, the Potency entry in assay [9], in [17], in assay [15], in assay [10], in assay [11] and in assay [12] was “inactive” throughout.
For `NC(=O)c1cccc(-c2cccc(OC(=O)NC3CCCCC3)c2)c1`, the Potency result in assay [1], in assay [2], in assay [3], in [4], in [5] and in [13] was “inactive” throughout. The Potency result in [7], in assay [18], in assay [17], in assay [14], in assay [10] and in [11] was “inactive” throughout.
On to `C=C(C)[C@@H]1CC[C@]2(C(=O)O)CC[C@]3(C)[C@H](CC[C@@H]4[C@@]5(C)CC[C@H](O)C(C)(C)[C@@H]5CC[C@]43C)[C@@H]12`, for which the Potency result in assay [1], in assay [2], in [4], in [5], in [6] and in assay [7] was “inactive” in each case. In addition, the Potency entry in assay [9], in assay [15], in assay [10], in assay [11] and in assay [12] was “inactive” throughout. The Potency in [3] was 3.72 µM (active); in [17], 0.0372 µM (active).
`COc1ccnc2[nH]cc(C(=O)C(=O)N3CCN(C(=O)c4ccccc4)C[C@@H]3C)c12`: the Potency entry in assay [1], in assay [2], in assay [3], in [4], in [6] and in [7] was “inactive” each time. Also, the Potency result in [8], in assay [18], in [17], in assay [15], in [10] and in [11] was “inactive” in each case. Moreover, the Potency in [13] was 13.2 µM (active).
Consider `COc1cccc2c1C(=O)c1c(O)c3c(c(O)c1C2=O)C[C@@](O)(C(=O)CO)C[C@@H]3O[C@H]1C[C@H](N)[C@@H](O)[C@H](C)O1`, for which the Potency is 2.35 µM (active) in assay [1]; 2.09 µM (active) in [2]; 0.743 µM (active) in assay [3]; 0.935 µM (active) in [4]; 0.166 µM (active) in assay [6]; 0.662 µM (active) in [13]. For the same compound, the Potency is 0.59 µM (active) in [7]; 0.418 µM (active) in assay [8]; 0.935 µM (active) in assay [9]; 0.469 µM (active) in [18]; 2.35 µM (active) in assay [17]; 0.166 µM (active) in assay [14]. Moreover, the Potency in assay [15] was 1.48 µM (active); in assay [10] it was 0.372 µM (active); in assay [11], 0.235 µM (active); in assay [12], 1.66 µM (active).
Turning to `Nc1nc2c(c(=O)[nH]1)N(C=O)[C@H](CNc1ccc(C(=O)N[C@@H](CCC(=O)O)C(=O)O)cc1)CN2`, the Potency result in assay [1], in assay [2], in assay [3], in assay [4], in assay [5] and in assay [6] was “inactive” each time. Further, the Potency result in assay [7], in [8], in [9], in assay [18], in [17] and in assay [11] was “inactive” each time. Besides, in assay [12], the Potency result is “inactive”.
As to `O=C1NCCc2[nH]c(-c3ccncc3)cc21`, the Potency in assay [1] is 2.35 µM (active); in [2], 1.05 µM (active); in [3] it was 2.09 µM (active); in assay [4], 7.43 µM (active); in assay [5] it was 0.662 µM (active); in assay [6], 1.32 µM (active). For the same compound, the Potency in [7] is 4.18 µM (active); in assay [8] it was 2.96 µM (active); in assay [9] it was 1.32 µM (active); in assay [18], 3.72 µM (active); in assay [17], 6.62 µM (active); in assay [14], 2.64 µM (active). Also, the Potency was 3.32 µM (active) in assay [15], 1.66 µM (active) in [10], 2.64 µM (active) in [11] and 5.9 µM (active) in [12].
`N[C@H]1CN(c2c(F)cc3c(=O)c(C(=O)O)cn(C4C[C@@H]4F)c3c2Cl)CC12CC2` (stereo not given in full): the Potency result in assay [1], in [2], in [3], in [4], in [5] and in [7] was “inactive” throughout. The Potency entry in assay [9], in [14], in assay [11] and in [12] was “inactive” throughout. Also, in assay [15], the Potency was 16.6 µM (active).
Take `O=C(O)C=Cc1ccc(Cn2ccnc2)cc1`: the Potency entry in assay [1], in assay [2], in assay [3], in assay [4], in assay [5] and in [13] was “inactive” in each case. In addition, the Potency result in assay [7], in assay [8], in assay [17], in [15], in [10] and in assay [11] was “inactive” in each case. In assay [12], the Potency result was “inactive”.
`O=[N+]([O-])c1cn2c(n1)OC[C@@H](OCc1ccc(OC(F)(F)F)cc1)C2`: the Potency entry in assay [1], in assay [2], in [3], in assay [4], in [5] and in [7] was “inactive” each time. For the same compound, the Potency result in [8], in [17], in assay [15], in assay [10], in assay [11] and in assay [12] was “inactive” each time.
In the case of `C=C1CCC2[C@](C)(CO)C(O)CC[C@]2(C)C1CC=C1C(=O)OCC1O` (stereo not given in full), the Potency result in assay [1], in assay [2], in assay [3], in assay [4], in assay [6] and in assay [7] was “inactive” in each case. For the same compound, the Potency result in assay [8], in assay [17] and in [12] was “inactive” each time.
